The supplement of paper PMC11732987, “Enantioselective OTUD7B fragment discovery through chemoproteomics screening and high-throughput optimisation” (Communications Chemistry, 2025)

What was measured:
Experiment in all cases: log2 ratio of Biotin-Ahx-Ub-VS probe labelling (fragment/DMSO); higher = less target engagement (more negative = stronger competition), active = hit call of the paper (q ≤ 0.05, log2 ratio ≤ -1)
Conditions in all cases: compound concentration: 200 uM; treatment time: 3 h
ALG13 = molecular target: T1, ALG13 (UniProt Q9NP73)
T1 sequence (whole entry): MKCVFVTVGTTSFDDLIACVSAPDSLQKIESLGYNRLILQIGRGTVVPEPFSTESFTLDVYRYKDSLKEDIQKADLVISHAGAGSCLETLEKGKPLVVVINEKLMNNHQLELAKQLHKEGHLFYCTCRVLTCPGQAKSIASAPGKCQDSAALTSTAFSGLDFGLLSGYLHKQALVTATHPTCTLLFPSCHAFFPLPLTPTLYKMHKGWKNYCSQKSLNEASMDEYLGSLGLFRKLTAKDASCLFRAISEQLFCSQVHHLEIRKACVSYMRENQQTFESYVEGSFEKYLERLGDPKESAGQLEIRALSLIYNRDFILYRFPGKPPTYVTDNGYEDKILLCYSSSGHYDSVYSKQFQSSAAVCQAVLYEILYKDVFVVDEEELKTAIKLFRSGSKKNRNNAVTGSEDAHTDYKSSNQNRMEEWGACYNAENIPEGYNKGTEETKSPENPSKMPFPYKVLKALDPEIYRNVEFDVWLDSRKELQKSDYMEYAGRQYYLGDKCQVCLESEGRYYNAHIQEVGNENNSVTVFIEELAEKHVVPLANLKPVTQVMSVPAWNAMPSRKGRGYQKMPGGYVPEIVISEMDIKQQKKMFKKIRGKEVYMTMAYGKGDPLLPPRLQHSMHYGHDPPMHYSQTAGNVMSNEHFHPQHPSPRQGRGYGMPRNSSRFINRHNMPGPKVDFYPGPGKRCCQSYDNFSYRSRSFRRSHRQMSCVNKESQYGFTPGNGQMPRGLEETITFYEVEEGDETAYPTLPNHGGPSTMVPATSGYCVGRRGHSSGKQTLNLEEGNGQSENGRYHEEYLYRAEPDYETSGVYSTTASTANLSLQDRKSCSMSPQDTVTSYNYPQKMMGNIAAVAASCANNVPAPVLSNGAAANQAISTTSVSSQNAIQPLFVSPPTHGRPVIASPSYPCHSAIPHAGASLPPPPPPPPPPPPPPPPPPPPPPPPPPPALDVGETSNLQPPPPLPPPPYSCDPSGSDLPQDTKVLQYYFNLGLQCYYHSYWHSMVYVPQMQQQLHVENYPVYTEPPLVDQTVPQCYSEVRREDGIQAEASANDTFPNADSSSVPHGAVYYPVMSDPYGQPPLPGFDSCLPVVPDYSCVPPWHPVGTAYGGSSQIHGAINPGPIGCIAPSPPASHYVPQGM
In short: (§1)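 HEK293T lysate (495 µg per sample, in Tris/CHAPS/IGEPAL buffer with protease inhibitors) was treated in triplicate with fragment at 200 µM or with DMSO for 3 h. It was then treated with Biotin-Ahx-Ub-VS (0.5 µM final) for 1 h. Labelled DUBs were NeutrAvidin-enriched, digested with LysC and trypsin, and run by diaPASEF LC-MS/MS. Spectronaut label-free quantities were global-median-normalised. Values are average log2 ratios fragment/DMSO by unpaired t-test, using proteins with ≥2 unique peptides.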

ATXN3 = ATXN3 (UniProt P54252)
ATXN3, sequence (P54252 whole entry): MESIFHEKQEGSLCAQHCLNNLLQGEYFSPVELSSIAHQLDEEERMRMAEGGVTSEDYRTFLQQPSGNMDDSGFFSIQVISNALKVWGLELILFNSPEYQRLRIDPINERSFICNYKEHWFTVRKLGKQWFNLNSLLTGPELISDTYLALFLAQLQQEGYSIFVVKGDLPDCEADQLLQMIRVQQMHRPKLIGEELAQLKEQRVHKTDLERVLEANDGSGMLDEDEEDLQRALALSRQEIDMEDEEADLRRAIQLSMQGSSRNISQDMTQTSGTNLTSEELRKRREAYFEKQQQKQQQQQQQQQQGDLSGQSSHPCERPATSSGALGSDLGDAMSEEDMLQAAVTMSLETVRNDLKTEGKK
In short: as §1

BAP1 = molecular target: T2, BAP1 (UniProt Q92560)
T2 sequence (whole entry): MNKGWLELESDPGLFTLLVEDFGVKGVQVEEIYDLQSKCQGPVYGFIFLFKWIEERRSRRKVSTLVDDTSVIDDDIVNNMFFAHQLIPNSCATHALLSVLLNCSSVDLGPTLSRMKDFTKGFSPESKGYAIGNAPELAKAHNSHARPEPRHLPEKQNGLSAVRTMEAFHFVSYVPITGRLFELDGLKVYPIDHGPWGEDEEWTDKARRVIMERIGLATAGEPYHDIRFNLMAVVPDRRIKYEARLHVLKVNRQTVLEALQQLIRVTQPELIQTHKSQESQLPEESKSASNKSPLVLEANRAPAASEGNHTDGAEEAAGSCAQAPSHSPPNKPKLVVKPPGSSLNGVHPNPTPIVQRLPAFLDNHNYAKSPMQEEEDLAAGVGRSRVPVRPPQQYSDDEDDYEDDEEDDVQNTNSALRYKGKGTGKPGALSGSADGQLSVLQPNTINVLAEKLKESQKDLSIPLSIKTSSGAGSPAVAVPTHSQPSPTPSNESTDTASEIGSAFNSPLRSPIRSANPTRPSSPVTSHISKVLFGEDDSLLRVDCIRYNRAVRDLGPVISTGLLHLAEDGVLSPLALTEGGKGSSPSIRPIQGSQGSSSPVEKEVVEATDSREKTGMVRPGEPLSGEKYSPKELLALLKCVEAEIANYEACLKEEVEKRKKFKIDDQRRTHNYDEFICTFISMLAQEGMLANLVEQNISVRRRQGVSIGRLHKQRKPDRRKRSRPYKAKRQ
In short: as §1

EIF3F = EIF3F (UniProt O00303)
EIF3F, sequence (O00303 whole entry): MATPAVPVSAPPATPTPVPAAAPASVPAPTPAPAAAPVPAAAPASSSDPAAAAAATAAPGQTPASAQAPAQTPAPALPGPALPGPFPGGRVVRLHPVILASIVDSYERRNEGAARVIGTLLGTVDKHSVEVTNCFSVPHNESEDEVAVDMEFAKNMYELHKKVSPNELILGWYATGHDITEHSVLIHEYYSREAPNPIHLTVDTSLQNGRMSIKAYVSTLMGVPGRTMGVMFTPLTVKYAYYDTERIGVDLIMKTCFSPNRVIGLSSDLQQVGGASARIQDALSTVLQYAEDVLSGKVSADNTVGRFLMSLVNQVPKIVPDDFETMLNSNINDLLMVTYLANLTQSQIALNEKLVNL
In short: as §1

EIF3H = EIF3H (UniProt O15372)
EIF3H, sequence (O15372 whole entry): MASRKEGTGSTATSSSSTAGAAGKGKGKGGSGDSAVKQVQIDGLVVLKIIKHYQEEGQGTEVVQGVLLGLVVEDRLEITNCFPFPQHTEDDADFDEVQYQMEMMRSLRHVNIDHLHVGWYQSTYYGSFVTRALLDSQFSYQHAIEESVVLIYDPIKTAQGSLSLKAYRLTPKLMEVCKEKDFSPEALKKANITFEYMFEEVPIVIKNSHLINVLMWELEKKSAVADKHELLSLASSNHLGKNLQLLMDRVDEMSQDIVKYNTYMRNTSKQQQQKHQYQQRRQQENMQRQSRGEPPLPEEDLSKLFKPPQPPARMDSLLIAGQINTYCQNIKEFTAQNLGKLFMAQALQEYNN
In short: as §1

FAM105A = molecular target: T3, FAM105A (UniProt Q9NUU6)
T3 sequence (whole entry): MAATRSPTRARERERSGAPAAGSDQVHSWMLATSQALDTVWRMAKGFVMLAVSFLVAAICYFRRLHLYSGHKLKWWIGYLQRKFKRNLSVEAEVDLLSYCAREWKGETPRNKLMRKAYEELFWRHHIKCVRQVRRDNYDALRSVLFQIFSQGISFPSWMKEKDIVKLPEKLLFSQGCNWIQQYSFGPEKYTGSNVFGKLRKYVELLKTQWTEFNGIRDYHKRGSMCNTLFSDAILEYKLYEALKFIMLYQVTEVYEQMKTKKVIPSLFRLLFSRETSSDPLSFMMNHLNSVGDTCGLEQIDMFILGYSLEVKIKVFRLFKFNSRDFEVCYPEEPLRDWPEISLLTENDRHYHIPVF
In short: as §1

OTUB1 = OTUB1 (UniProt Q96FW1)
OTUB1, sequence (Q96FW1 whole entry): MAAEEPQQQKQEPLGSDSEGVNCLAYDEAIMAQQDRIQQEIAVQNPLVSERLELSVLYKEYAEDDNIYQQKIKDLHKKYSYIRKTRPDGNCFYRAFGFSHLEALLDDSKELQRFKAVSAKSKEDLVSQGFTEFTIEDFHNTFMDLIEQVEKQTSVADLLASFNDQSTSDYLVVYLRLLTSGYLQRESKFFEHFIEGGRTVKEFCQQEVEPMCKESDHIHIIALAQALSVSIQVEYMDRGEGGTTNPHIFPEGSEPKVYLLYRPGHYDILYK
In short: as §1

OTUD4 = molecular target: T4, OTUD4 (UniProt Q01804)
T4 sequence (whole entry): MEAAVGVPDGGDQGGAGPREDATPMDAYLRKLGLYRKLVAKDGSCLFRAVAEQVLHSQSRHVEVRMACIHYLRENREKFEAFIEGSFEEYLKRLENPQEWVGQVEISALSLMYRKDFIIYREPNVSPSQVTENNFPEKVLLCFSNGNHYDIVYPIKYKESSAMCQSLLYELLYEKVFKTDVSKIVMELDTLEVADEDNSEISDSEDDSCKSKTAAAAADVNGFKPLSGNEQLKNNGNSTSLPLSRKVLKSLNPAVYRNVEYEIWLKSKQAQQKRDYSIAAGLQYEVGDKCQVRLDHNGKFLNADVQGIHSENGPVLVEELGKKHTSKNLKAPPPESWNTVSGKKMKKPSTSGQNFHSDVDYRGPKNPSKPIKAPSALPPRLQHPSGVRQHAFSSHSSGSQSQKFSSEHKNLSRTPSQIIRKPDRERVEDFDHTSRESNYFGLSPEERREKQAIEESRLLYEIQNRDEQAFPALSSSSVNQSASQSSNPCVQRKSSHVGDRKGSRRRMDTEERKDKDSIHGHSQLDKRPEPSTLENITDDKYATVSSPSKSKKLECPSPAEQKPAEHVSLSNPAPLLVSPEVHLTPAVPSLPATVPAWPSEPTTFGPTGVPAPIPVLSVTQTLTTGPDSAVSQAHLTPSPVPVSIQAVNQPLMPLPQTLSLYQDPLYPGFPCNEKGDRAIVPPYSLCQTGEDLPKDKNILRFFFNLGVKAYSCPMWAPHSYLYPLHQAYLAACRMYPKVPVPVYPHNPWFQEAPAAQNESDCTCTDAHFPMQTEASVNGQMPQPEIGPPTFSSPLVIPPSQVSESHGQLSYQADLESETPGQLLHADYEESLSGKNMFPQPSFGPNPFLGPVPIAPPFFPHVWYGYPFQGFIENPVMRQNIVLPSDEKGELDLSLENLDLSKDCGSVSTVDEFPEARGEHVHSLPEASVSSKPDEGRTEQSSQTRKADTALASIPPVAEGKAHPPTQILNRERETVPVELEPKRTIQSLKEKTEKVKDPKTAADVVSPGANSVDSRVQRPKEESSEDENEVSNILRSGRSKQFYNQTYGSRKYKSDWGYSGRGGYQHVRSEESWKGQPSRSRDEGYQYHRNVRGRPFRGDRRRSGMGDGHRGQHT
In short: as §1

OTUD5 = molecular target: T5, OTUD5 (UniProt Q96G74)
T5 sequence (whole entry): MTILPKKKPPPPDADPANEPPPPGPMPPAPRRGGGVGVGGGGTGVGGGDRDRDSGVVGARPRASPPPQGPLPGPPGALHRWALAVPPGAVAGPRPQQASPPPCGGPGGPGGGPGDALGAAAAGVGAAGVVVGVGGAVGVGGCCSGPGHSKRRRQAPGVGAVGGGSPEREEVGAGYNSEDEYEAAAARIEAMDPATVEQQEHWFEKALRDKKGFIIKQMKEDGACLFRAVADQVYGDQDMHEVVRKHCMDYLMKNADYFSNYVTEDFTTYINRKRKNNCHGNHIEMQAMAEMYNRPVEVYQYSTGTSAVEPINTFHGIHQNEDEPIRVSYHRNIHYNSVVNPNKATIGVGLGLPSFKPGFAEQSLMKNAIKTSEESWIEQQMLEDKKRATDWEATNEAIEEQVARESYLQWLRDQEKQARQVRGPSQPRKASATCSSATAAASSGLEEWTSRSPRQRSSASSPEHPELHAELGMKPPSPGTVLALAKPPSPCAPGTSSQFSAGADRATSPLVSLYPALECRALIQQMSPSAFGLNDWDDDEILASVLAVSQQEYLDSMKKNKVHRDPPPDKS
In short: as §1

Measured: log2 ratio of Biotin-Ahx-Ub-VS probe labelling

O=C(CCl)Nc1ccccc1C(F)(F)F
active: BAP1 -2.61
inactive: ALG13 0.259 | ATXN3 -0.449 | EIF3F -0.519 | EIF3H 0.185 | FAM105A 0.257 | OTUB1 -0.144 | OTUD4 -0.356 | OTUD5 -0.489
